Bioassay records (PubChem)
Exocytosis inh: LAMP-1 surface exposure blockers, TALL-104 cells – cell-based, flow cytometry, MLPCN library, primary screen | TALL-104 LAMP-1 surface exposure; cells stimulated with thapsigargin and PMA | inhibition, % at 10 µM | 360,000 tested, 0.66% active;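 active = inhibition above about 55%, limit read from the data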
ABHD5-PLIN5 inh: ABHD5-PLIN5 interaction inhibitors, primary screen, cell lysate, split luciferase complementation, luminescence; Perilipin-5 (Homo sapiens) + 1-acylglycerol-3-phosphate O-acyltransferase ABHD5 (Homo …; Split G. princeps luciferase complementation, 4 h; inhibition, % at 4 µM; 360,000 tested, 0.78% active; AID 602281, 2012;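 active = inhibition above the mean inhibition across every tested compound plus 3 SD, cut at about 22% in these data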
HTR2A ag: mouse Htr2a agonists via beta-arrestin recruitment, primary screen, cell-based, luminescence | CHO-K1 mHTR2A beta-arrestin complementation; percent of 30 µM serotonin response | activation, % at 7.6 µM | 360,000 tested, 0.66% active | AID 624169, 2012;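 active = activation above a run cutoff, the mean activation of all tested compounds plus 3 SD, cut at about 14% in these data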
NTR1 agonist: agonists of human NTR1, primary screen, imaging, U2OS cells, beta-arrestin-GFP, high content; activation, % at 20 µM; Neurotensin receptor type 1 (Homo sapiens), P30989; 330,000 tested, 0.17% active; NTR1-U2OS beta-arrestin-GFP spot imaging, agonist mode;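 active = activation at or above 40% of the spot to cytoplasm intensity ratio, with at least 20 cells analyzed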
B2AR ag: beta2AR agonists driving receptor internalization, primary screen, cell-based, FAP fluorogen, flow cytometry. Beta-2 adrenergic receptor (Homo sapiens), P07550. Am2.2-beta2AR cells. response, % (concentration not given with the values). 340,000 tested, 0.43% active;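 active = response above a set limit, near 3 SD of response in nonfluorescent compounds, cut at about 42% in these data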
Target sequence (P07550 whole entry, looked up): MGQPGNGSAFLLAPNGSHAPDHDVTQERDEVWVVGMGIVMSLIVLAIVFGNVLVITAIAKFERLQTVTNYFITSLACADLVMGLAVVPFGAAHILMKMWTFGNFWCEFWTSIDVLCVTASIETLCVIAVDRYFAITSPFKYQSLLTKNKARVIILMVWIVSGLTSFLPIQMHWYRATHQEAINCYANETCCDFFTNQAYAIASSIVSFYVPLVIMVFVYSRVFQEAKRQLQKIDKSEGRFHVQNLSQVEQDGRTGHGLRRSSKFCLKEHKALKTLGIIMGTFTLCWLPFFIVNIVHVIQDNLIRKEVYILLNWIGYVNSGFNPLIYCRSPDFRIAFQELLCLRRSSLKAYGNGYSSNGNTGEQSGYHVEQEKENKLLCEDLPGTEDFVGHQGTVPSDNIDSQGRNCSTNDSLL
MOR ag counter: OPRM1 agonists via beta-arrestin recruitment, confirmation, counter-screen for mouse HTR2A agonist project, cell-based, luminescence, single concentration; shares compounds with HTR2A ag; U2OS OPRM1 beta-arrestin PathHunter; DMSO 0%, DAMGO 9.3 µM 100%; activation, % at 9.3 µM; 2,300 tested, 5.3% active; AID 624380, 2012;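 active = mean activation above the mean of DMSO-only wells plus 3 SD, cut at about 0.5% in these data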
m5-HT2A ag conf: mouse HTR2A agonists, beta-arrestin recruitment, confirmation, cell-based, luminescence, CHO-K1 PathHunter, triplicate. shares compounds with HTR2A ag. 2,300 tested, 19% active. DMSO 0%, 30 µM serotonin 100%. activation, % at 7.6 µM;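 active = mean activation across triplicates above the hit threshold derived in the original primary screen, cut at about 15% in these data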
Numbers stand for hits. Sampled rows, rich in hits. Any-hit rate of the full collection: about 2.3%.

Screening CC(CNC(=O)CCCn1ncn2c(cc3occc32)c1=O)c1ccccc1 (configuration not stated) returned Exocytosis inh inactive, ABHD5-PLIN5 inh inactive, HTR2A ag 16.3, NTR1 agonist inactive, B2AR ag inactive, MOR ag counter inactive and m5-HT2A ag conf inactive.
Screening OCCNc1nc2ccccc2nc1NCCO returned Exocytosis inh inactive, ABHD5-PLIN5 inh inactive, HTR2A ag 23.2, NTR1 agonist inactive, B2AR ag inactive, MOR ag counter inactive and m5-HT2A ag conf inactive.
N#CC1(Cc2ccccc2Cl)c2ccccc2C=CN1C(=O)c1ccccc1 (configuration not stated) was read as Exocytosis inh inactive, ABHD5-PLIN5 inh inactive, HTR2A ag 18.8, NTR1 agonist inactive, B2AR ag inactive, MOR ag counter inactive and m5-HT2A ag conf inactive.
Screening CN(C)c1ncc(CN2CCC(C(=O)Nc3ccc(-n4cccn4)cc3)CC2)s1 returned Exocytosis inh inactive, ABHD5-PLIN5 inh inactive, HTR2A ag inactive, NTR1 agonist inactive and B2AR ag inactive.
`Cc1cccc(C)c1NC(=O)CN(C)C(=O)CC1OC(=O)c2ccccc21` (configuration not stated) gave Exocytosis inh inactive, ABHD5-PLIN5 inh inactive, HTR2A ag 18, NTR1 agonist inactive, B2AR ag inactive, MOR ag counter inactive and m5-HT2A ag conf inactive.
O=C1CC(N2CCSCC2)C(=O)N1c1cccc(Cl)c1 (configuration not stated) was read as Exocytosis inh inactive, ABHD5-PLIN5 inh inactive, HTR2A ag inactive, NTR1 agonist inactive and B2AR ag inactive.
Screening Cc1ccc(S(=O)(=O)N2C[C@@H]3[C@H]4CC[C@H](C4)[C@@H]3[C@@H](C)[C@H]2c2ccn(Cc3ccccc3)c2)cc1 returned Exocytosis inh inactive, ABHD5-PLIN5 inh inactive, HTR2A ag inactive, NTR1 agonist inactive and B2AR ag inactive.
`Cc1cccc2sc(=S)[nH]c12` gave Exocytosis inh inactive, ABHD5-PLIN5 inh inactive and HTR2A ag inactive.
For CCn1c(=S)[nH]c2c(=O)n(C)c(=O)n(C)c21 the results were Exocytosis inh inactive, ABHD5-PLIN5 inh inactive, HTR2A ag 17, B2AR ag inactive, MOR ag counter inactive and m5-HT2A ag conf inactive.
For COCCn1c(Cc2ccccc2)nnc1SCc1ccc([N+](=O)[O-])cc1 the results were Exocytosis inh inactive, ABHD5-PLIN5 inh inactive, HTR2A ag inactive, NTR1 agonist inactive and B2AR ag inactive.
COc1cccc(-c2nc(CN3CCN(C(=O)c4ccco4)CC3)c(C)o2)c1OC was read as Exocytosis inh inactive, ABHD5-PLIN5 inh inactive, HTR2A ag 15, MOR ag counter inactive and m5-HT2A ag conf 43.
Screening COc1ccc(NC(=O)CSc2nc3ccc(Nc4nc(N5CCOCC5)nc(N5CCOCC5)n4)cc3s2)cc1 returned Exocytosis inh inactive, ABHD5-PLIN5 inh inactive, HTR2A ag 15, NTR1 agonist inactive, B2AR ag inactive, MOR ag counter inactive and m5-HT2A ag conf 18.
For CCN(CC)N=Nc1ccc(S(=O)(=O)Nc2nc(C)cc(C)n2)cc1 the results were Exocytosis inh inactive, ABHD5-PLIN5 inh inactive, HTR2A ag inactive, NTR1 agonist inactive and B2AR ag inactive.
COc1ccc(CN(C)CC(O)COC(c2ccc(OC)cc2)c2ccc(OC)cc2)cc1 (configuration not stated) was read as Exocytosis inh inactive, ABHD5-PLIN5 inh inactive, HTR2A ag inactive, NTR1 agonist inactive and B2AR ag inactive.
Screening O=C(/C=C/c1cccc([N+](=O)[O-])c1)Nc1cccc(NC(=O)c2ccco2)c1 returned Exocytosis inh inactive, ABHD5-PLIN5 inh inactive, HTR2A ag inactive, NTR1 agonist inactive and B2AR ag inactive.
Cc1nn(CC2CC2)c(=O)n1-c1cccc(Cl)c1 was read as Exocytosis inh inactive, ABHD5-PLIN5 inh inactive, HTR2A ag 20, NTR1 agonist inactive, B2AR ag inactive, MOR ag counter inactive and m5-HT2A ag conf inactive.
